According to PubChem BioAssay AID743315 (Broad Institute, 2014):
Entries with a potency or affinity are not part of this list. Unmarked numbers belong to inactive results. The source made the active and inactive calls.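 The calls were made as follows: active = cell killing, with a fitted active concentration at or below twice the top valid dose tested; inconclusive = flat curve with moderate cell loss, or an unreliable fit; inactive = effect in the rising direction, plus the rest.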

experiment: loss of HEK293T viability via ATP – cell-based, plate reader, dry powder, set 10, cytotoxicity control, dose response (AID 743315); conditions: CellTiter-Glo ATP luminescence, 72 h; series mostly up to 26 µM; activity change, negative = cytotoxicity: at the top concentration

SMILES	activity change, negative = cytotoxicity	outcome
Cc1ccc(C(C)C)c(OCCn2c(=S)[nH]c3c(Cl)cccc32)c1	30.9%	–
Fc1ccc2[nH]c(=S)n(CCOc3ccccc3)c2c1	10.8%	–
S=c1[nH]c2cccc(Cl)c2n1CCOc1ccccc1	–	inactive
Cc1cccc(OCCn2c(=S)[nH]c3cc(F)ccc32)c1	-4.17%	–
O=c1[nH]c2ccccc2n1CCOc1ccccc1	-28.5%	–
Cc1cccc(OCCn2c(=S)[nH]c3c(F)cccc32)c1	–	inactive
Fc1cccc2c1[nH]c(=S)n2CCOc1ccccc1	–	inactive
CC(C)(C)c1ccccc1OCCn1c(=S)[nH]c2ccccc21	-30.9%	–
Cc1ccc(OCCn2c(=S)[nH]c3ccccc32)c(C)c1	-3.74%	–
Cc1ccc(C(C)C)c(OCCn2c(=S)[nH]c3ccc(F)cc32)c1	-9.68%	–
Cc1cccc(OCCn2c(=S)[nH]c3ccc(C(F)(F)F)cc32)c1	8.08%	–
S=c1[nH]c2ccccc2n1CCOc1ccccc1	-4.59%	–
Cc1ccc(C(C)C)c(OCCn2c(=S)[nH]c3cc(F)ccc32)c1	-57.5%	–
CC(C)c1ccccc1NCCn1c(=S)[nH]c2ccccc21	29.9%	–
Cc1cccc(OCCn2c(=S)[nH]c3ccccc32)c1	16.4%	–
Cc1cccc(OCCn2c(=S)[nH]c3ccccc32)c1C	6.98%	–
S=c1[nH]c2ccccc2n1CCOc1ccc(Cl)cc1	-22.7%	–
Cc1ccc(OCCn2c(=S)[nH]c3ccccc32)cc1	-44.4%	–
Cc1ccc(C(C)C)c(OCCn2c(=S)[nH]c3cccc(Cl)c32)c1	5.65% [at 12 µM]	–
S=c1[nH]c2ccccc2n1CCOc1ccccc1Cl	12.9%	–
COCc1nc2ccccc2n1CCOc1ccc(C(C)(C)C)cc1	32.5%	–
Cc1ccc(C(C)C)c(OCCn2c(=S)[nH]c3ccc(Cl)cc32)c1	25%	–
Cc1ccc(C(C)C)c(OCCn2c(=S)[nH]c3c(C)cccc32)c1	28%	–
Cc1ccc2c(c1)[nH]c(=S)n2CCOc1ccccc1	–	inactive
